Test results as given in PubChem BioAssay (NCI).
About 79,000 compounds went through this panel and 15% of them were active in at least one assay; those are over-represented in the sample as a whole. Activity calls are given as the source filed them. Cut-off read from the data, not from the text of the source: active = growth inhibition above about 70%; inactive = the rest.

Assay: NCI Yeast Anticancer Drug Screen. Data for the sgs1 mgt1 strain (AID 161);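 note: 0% = growth of cultures given vehicle only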
Conditions: S. cerevisiae sgs1 mgt1 strain, at 50.0 µM, active compounds read high
Method in brief: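 Compounds are added to genetically altered yeast, and growth is compared with cultures given vehicle alone to give percent inhibition.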

| SMILES | growth inhibition |
| --- | --- |
| COc1cccc(C2=NC(C(C)C)CO2)c1OC (stereo not given) | -15.8% (inactive) |
| CC(N)CCN (stereo not given) | -5.55% (inactive) |
| NNC(=O)c1c[nH]c2ccccc2c1=O | 0.85% (inactive) |
| CCOC(=O)C(Cc1c[nH]c2ccccc12)NC(C)=O (stereo not given) | 23.6% (inactive) |
| COc1ccc(C2c3cc4c(cc3OC(N3CCOCC3)C2C)OCO4)cc1 (stereo not given) | -20.2% (inactive) |
| COC(C)CC(=O)O (stereo not given) | -37.2% (inactive) |
| O=C(c1ccc(Cl)c(Cl)c1)n1c2ccccc2c2ccccc21 | -12.3% (inactive) |
| CCOC(=O)NC(=S)Nc1cn(C)cc1[N+](=O)[O-] | 8.8% (inactive) |
| O=C(O)c1c(Br)c(Br)c(Br)c(Br)c1C(=O)Nc1ccc(Cl)c(Cl)c1 | -0.75% (inactive) |
| CN(C(=O)CCC1OCCO1)c1cc([N+](=O)[O-])ccc1OCc1ccccc1 | 1.5% (inactive) |
| OC(CN1CCc2ccccc2C1)c1ccccc1 (stereo not given) | 49% (inactive) |
| OC(CNc1ccc(Cl)cc1)CN1CCOCC1 (stereo not given) | 14.9% (inactive) |
| O=C1CSC2=NC3=C(COC/C3=C\c3ccc(F)cc3)C(c3ccc(F)cc3)N12 (stereo not given) | 41.9% (inactive) |
| CC(CCC(=O)CS(C)=O)C1CCC2C3CCC4CCCCC4(C)C3CCC12C (stereo not given) | 25.8% (inactive) |
| O=C(C(c1ccccc1)C(F)(F)F)N1CCCC1 (stereo not given) | 5.05% (inactive) |
| CN(N)c1cnn(-c2ccccc2)c(=O)c1Cl | -22.1% (inactive) |
| C=CCCCCCCCCC(=O)N1CCN(C)CC1 | 9.1% (inactive) |
| CC(=O)Nc1cccnc1 | 4.85% (inactive) |
| C[C@@H]1C(=O)OCC2=C3C[C@@H](CC[C@@]3(C)C=CC2=O)[C@H](C)C(=O)OCC2=C3C[C@H]1CC[C@@]3(C)C=CC2=O | -1.35% (inactive) |
| NC(=O)c1cn[nH]c1N | 14.2% (inactive) |

| SMILES | growth inhibition |
| --- | --- |
| Cc1ccccc1S(=O)(=O)NSc1ccccc1[N+](=O)[O-] | 33% (inactive) |
| O=C(O)c1ccc2sc3ccccc3c(=O)c2c1 | 33.3% (inactive) |
| O=c1[nH]cc(C(F)(C(F)(F)F)C(F)(F)F)c(=O)[nH]1 | -24.6% (inactive) |
| CC(=O)Nc1ccc(C(=O)NN2C(=O)C(Cl)C2c2ccccc2O)cc1 (stereo not given) | -45.9% (inactive) |
| S=C(Nc1ccccc1)c1ccccc1 | -5.25% (inactive) |
| CCCCNS(=O)(=O)CCCC | -6.35% (inactive) |
| OC1=CC(=S)NC2CCCCC12 (stereo not given) | 45% (inactive) |
| CCC(=O)/C=C/C1=C(C)CCCC1(C)C | 6.25% (inactive) |
| C=C1C(=O)OC2C1CCC(C)=C1C(=O)C=C(C)C12 (stereo not given) | -6.6% (inactive) |
| CCCCCCCCCCCCCCCCCC(=O)N/N=C/c1ccccc1 | 12% (inactive) |
| O=C(O)c1ccc(C2COc3ccc(Cl)cc3C2)cc1 (stereo not given) | -23.8% (inactive) |
| CC(C)Oc1ccc(CCOC(=O)Nc2cccc3ccccc23)cc1 | 2% (inactive) |
| O=[N+]([O-])c1ccc(-c2nc3ccncc3[nH]2)cc1 | -15.2% (inactive) |
| CCOC(=O)C(Cc1ccccc1Cl)(Cc1ccccc1Cl)c1ccccc1 | -10.5% (inactive) |
| CCCCN(CCCC)CC(O)c1cc(-c2ccc(Cl)cc2)nc2c(Cl)cc(Cl)cc12 (stereo not given) | 10.3% (inactive) |
| CCCC(O)CNCc1ccc2ncccc2c1 (stereo not given) | 2.1% (inactive) |
| O=S(=O)(Oc1ccc(Cl)cc1)c1cccc(S(=O)(=O)Oc2ccc(Cl)cc2)c1 | -2.65% (inactive) |
| COP(=O)(OC)C1c2cc(Cl)ccc2-c2c(Cl)cc(Cl)cc21 (stereo not given) | 83.7% (active) |
| CC(=O)Oc1ccc(-c2ccccc2)cc1 | 16% (inactive) |
| NNC(=O)C1=NN(c2ccccc2)C(=O)C1 | 33.6% (inactive) |
